We go through twelve molecules from PubChem BioAssay.

Assay [1] in a line: inhibitors of TNFa-induced NFkB p65 translocation, primary screen, imaging, HUVEC, MLSMR starter and 10KST1 sets (AID 438;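 active = inhibition above 20% together with a positive visual image hit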;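 also: compound added about 3h40 before a 20 min TNFalpha stimulation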;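 as to inhibition: signal is the nuclear over cytoplasmic p65 intensity ratio per well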). The following applies: HUVEC TNFa-induced p65 nuclear translocation; cell count: measured here: nuclei count (cytotoxicity indicator), at 2.08 µM; inhibition: at 2 µM, stronger effect = higher value, 0% TNFa-plus-vehicle, 100% no-TNFa wells.
Assay [2] is described as follows: reduction of polyQ htt aggregates in cells – imaging, exon1htt(103Q)mCFP cells, high-content imaging, primary screen (AID 483;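 active = visual image review flags a hit and inhibition of aggregation exceeds 20%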;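 also: compound exposure lasted 3 days before fixation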;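 as to nuclei count: percent of the per-plate median nuclei count of sample wells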). The following applies: exon1htt(103Q)mCFP cell line, aggregate imaging, at 2 µM; inhibition of aggregation: stronger effect = higher value; nuclei count: measured here: cell count, toxicity.
The nature of assay [3]: endothelial E-selectin expression blockers – imaging, HUVEC, immunofluorescence, MLSMR starter and 10KST1 sets, primary screen (AID 487;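 active = visually confirmed hit in the image check and inhibition above 20%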;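 as to inhibition: signal is fraction of cell area covered by stained E-selectin grains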;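 as to nuclei count: 100% = median nuclei count of all wells on the same plate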). The following applies: HUVEC TNFalpha-induced E-selectin immunofluorescence imaging, at 2 µM; inhibition: stronger effect = higher value; nuclei count: measured here: cell number, toxicity.
Assay [4] has as its target Voltage-gated potassium channel subunit beta-2 (Rattus norvegicus) (UniProt P62483). Nature of the assay: inhibitors of rat Kvbeta2 reductase activity – biochemical, NADPH fluorescence, primary screen (AID 622;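 active = fluorescence slope higher than the sample average by over 3 SD, cut at about -0.22 in these data, passing the limit was not always enough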;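 also: slope of raw intensity against log time taken from 70 to 1610 s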). The following applies: recombinant KvBeta, 4-cyanobenzaldehyde reduction, at 10 µM, stronger effect = higher value.
Assay [5] shares this target. Description: enhancers of rat Kvbeta2 NADPH turnover – biochemical, NADPH fluorescence, primary screen (AID 623;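 active = NADPH fluorescence slope more negative than the mean of all samples by about 3 SD, 99.7% confidence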;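 also: fluorescence intensity change per second fitted from 20 to 320 s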). The following applies: Recombinant KvBeta, NADPH fluorescence decrease slope, 10 min; at 10 µM; stronger effect = lower value.
The target of assay [6] is Alpha-2C adrenergic receptor (Homo sapiens) (UniProt P18825). Nature of the assay: compounds altering alpha2C-coupled GIRK flux – cell-based, HEK293 alpha2C/GIRK1/2, thallium flux, primary screen (AID 624;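 active = fluorescence slope after compound addition differing from the mean of all screened samples at 99.7% confidence, in either direction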;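 also: slope of fluorescence ratio to pre-addition baseline per second over 15 to 24 s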). The following applies: thallium flux BTC fluorescence, at 10 µM, actives lie on both sides.
Sequence of Alpha-2C adrenergic receptor (Homo sapiens) (P18825 whole entry, looked up): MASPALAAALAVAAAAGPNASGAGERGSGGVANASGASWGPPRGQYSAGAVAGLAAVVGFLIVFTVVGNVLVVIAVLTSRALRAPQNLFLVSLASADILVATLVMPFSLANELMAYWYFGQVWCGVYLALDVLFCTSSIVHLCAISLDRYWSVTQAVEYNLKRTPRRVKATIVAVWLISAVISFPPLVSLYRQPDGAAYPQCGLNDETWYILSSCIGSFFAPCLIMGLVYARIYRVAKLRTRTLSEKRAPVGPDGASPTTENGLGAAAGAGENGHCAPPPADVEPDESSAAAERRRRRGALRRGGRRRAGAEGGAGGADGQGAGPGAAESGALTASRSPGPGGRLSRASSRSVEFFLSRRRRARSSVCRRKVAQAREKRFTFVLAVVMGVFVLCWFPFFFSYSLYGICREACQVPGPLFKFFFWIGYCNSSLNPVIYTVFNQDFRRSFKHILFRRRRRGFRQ
A short description of assay [7]: blockers of RIG-like receptor reporter activation – cell-based, Sendai virus stimulus, luciferase, 10K MLSCN set, TLR/RLR signaling modifier project, primary screen (AID 602276;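 active = inhibition at or above 50% at 10 µM; inactive = inhibition below 50%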;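 also: firefly luciferase from ISG56 promoter only with Renilla not read in this screen; 0% = Sendai virus plus DMSO and 100% = medium plus DMSO without virus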). The following applies: HEK293 RL24 IRF3 luciferase reporter, at 10 µM, stronger effect = higher value.
Assay [8] is described as follows: TLR3 IRF3 reporter activation blockers – cell-based, poly I:C stimulus, luciferase, 10K MLSCN set, primary screen (AID 602277). The following applies: HEK293-TLR3 RL24 IRF3 luciferase reporter, at 10 µM, stronger effect = higher value. (A reporter such as luciferase makes a cellular process visible.)

Calls of active or inactive are those of the source.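 The calls were made as follows, unless noted: active = inhibition of the reporter signal at or above 50%; inactive = inhibition below 50%.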

Sequence of Voltage-gated potassium channel subunit beta-2 (Rattus norvegicus) (P62483 whole entry, looked up): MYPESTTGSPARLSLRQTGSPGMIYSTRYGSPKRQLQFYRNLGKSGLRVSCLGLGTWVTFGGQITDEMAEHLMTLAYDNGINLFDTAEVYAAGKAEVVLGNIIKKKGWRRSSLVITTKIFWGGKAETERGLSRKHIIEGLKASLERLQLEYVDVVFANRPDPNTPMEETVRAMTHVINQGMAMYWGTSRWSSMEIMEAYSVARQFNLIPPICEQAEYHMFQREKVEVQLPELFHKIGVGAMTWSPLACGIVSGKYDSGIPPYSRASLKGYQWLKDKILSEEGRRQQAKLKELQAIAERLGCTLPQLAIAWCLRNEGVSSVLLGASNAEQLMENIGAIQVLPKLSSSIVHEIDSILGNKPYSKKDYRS

What is called inhibition is the relative decrease from the control value, in per cent. Regarding `CCOC(=O)c1cnn(-c2sc(C(=O)OCC)c(C)c2C(=O)OCC)c1N`, the cell count in assay [1] came out at 451. Also, the inhibition was -1.9% (inactive) in assay [1], -5.8% (inactive) in assay [3], 7.68% (inactive) in assay [7] and -49.4% (inactive) in assay [8]. Also, the inhibition of aggregation in assay [2] is -35.1% (inactive). For the same molecule, the nuclei count was found to be 99.7% in assay [2] and 115% in assay [3]. Besides, the fluorescence slope in assay [4] is -0.517 (inactive). In assay [5], the NADPH fluorescence slope was 2.2e-05 (inactive). The slope in assay [6] was 0.00627 (inactive).
As to `COc1cc(S(=O)(=O)N2CCC(N3CCCCC3)CC2)ccc1-n1cnnn1`, the cell count in assay [1] came out at 351. Besides, the inhibition in assay [1] is 6.9% (inactive); in assay [3], -20.4% (inactive); in assay [7], -9.28% (inactive); in assay [8], 3.24% (inactive). For the same molecule, the inhibition of aggregation in assay [2] was 14.1% (inactive). Further, the nuclei count in assay [2] came to 89.1%; in assay [3], 102%. In addition, the fluorescence slope in assay [4] is -0.593 (inactive). Also, in assay [5], the NADPH fluorescence slope is -7.9e-06 (inactive). For the same molecule, the slope in assay [6] was 0.00492 (inactive).
Take `COc1ccc(C2=NOC(C(=O)Nc3cc(Br)ccc3O)C2)cc1OC` (configuration not stated): in assay [1], the cell count is 672. In addition, the inhibition was -12.2% (inactive) in assay [1], -73.1% (inactive) in assay [3], 9.82% (inactive) in assay [7] and 34.8% (inactive) in assay [8]. The inhibition of aggregation in assay [2] was -2.8% (inactive). The nuclei count worked out at 102% in assay [2] and 106% in assay [3]. In addition, in assay [4], the fluorescence slope was -0.459 (inactive). Moreover, in assay [5], the NADPH fluorescence slope is -3.2e-05 (inactive). Moreover, the slope in assay [6] was 0.00665 (inactive).
For `O=C(C1CCN(c2nnc(-n3cccc3)s2)CC1)N1CCOCC1`, in assay [1], the cell count came out at 661. The inhibition in assay [1] is -2.9% (inactive); in assay [3] it was -50.3% (inactive); in assay [7] it was 7.65% (inactive); in assay [8] it was 18% (inactive). The inhibition of aggregation in assay [2] is 6.4% (inactive). The nuclei count stood at 123% in assay [2] and 102% in assay [3]. The fluorescence slope in assay [4] was -0.418 (inactive). For the same molecule, in assay [5], the NADPH fluorescence slope is -4.1e-05 (inactive). For the same molecule, in assay [6], the slope was 0.00592 (inactive).
`CSCCC(NC(=O)c1ccco1)C(=O)O` (configuration not stated): the cell count in assay [1] stood at 411. The inhibition in assay [1] is 4.4% (inactive); in assay [3], -358% (inactive); in assay [7] it was -9.48% (inactive); in assay [8], -11.3% (inactive). Further, the inhibition of aggregation in assay [2] is -0.5% (inactive). Besides, the nuclei count came out at 105% in assay [2] and 143% in assay [3]. Moreover, the fluorescence slope in assay [4] is -0.534 (inactive). The NADPH fluorescence slope in assay [5] is -4e-05 (inactive). Further, the slope in assay [6] is 0.00451 (inactive).
For `COc1ccc(NC(=O)CSc2nnc(Cc3cccn3C)n2-c2ccc(F)cc2)cc1`, the cell count in assay [1] turned out to be 576. Besides, the inhibition in assay [1] is 1.1% (inactive); in assay [3], -72.7% (inactive); in assay [7], 15% (inactive); in assay [8], 18.7% (inactive). For the same molecule, in assay [2], the inhibition of aggregation was -14.5% (inactive). Also, the figures for the nuclei count in assay [2] and in assay [3] were 23.2% and 112%, respectively. In addition, in assay [4], the fluorescence slope was -0.577 (inactive). Moreover, in assay [5], the NADPH fluorescence slope was 1.2e-05 (inactive). The slope in assay [6] is 0.00735 (inactive).
Consider `COc1ccc(N2C(N)=C(C#N)C(c3cccnc3)C3=C2CC(C)(C)CC3=O)cc1` (configuration not stated), for which the cell count in assay [1] was 446. Also, the inhibition in assay [1] was -7.5% (inactive); in assay [3], -1.3% (inactive); in assay [7] it was 37.2% (inactive); in assay [8] it was 38.7% (inactive). In assay [2], the inhibition of aggregation is -1.2% (inactive). Also, the nuclei count in assay [2] was 97.7%; in assay [3] it was 104%. Also, the fluorescence slope in assay [4] is -0.461 (inactive). In addition, the NADPH fluorescence slope in assay [5] was -0.000329 (inactive). The slope in assay [6] was 0.00535 (inactive).
`O=C(Nc1cnn(Cc2ccc(F)cc2)c1)c1cnccn1`: in assay [1], the cell count turned out to be 582. The inhibition is -17% (inactive) in assay [1], -94.9% (inactive) in assay [3], 4.25% (inactive) in assay [7] and 8.05% (inactive) in assay [8]. Besides, in assay [2], the inhibition of aggregation is -7.5% (inactive). Moreover, the nuclei count in assay [2] turned out to be 109%; in assay [3] it was 120%. The fluorescence slope in assay [4] was -0.504 (inactive). Besides, the NADPH fluorescence slope in assay [5] was -4.3e-05 (inactive). Also, in assay [6], the slope was 0.00522 (inactive).
Take `COc1ccc(NC(=O)CN(c2ccc(C)cc2)S(C)(=O)=O)c(OC)c1`: in assay [1], the cell count turned out to be 498. Moreover, the inhibition was 10.1% (inactive) in assay [1], -180% (inactive) in assay [3], 4.75% (inactive) in assay [7] and 25.6% (inactive) in assay [8]. In addition, the inhibition of aggregation in assay [2] is -0.7% (inactive). Further, the nuclei count in assay [2] is 92.5%; in assay [3] it was 139%. In addition, in assay [4], the fluorescence slope was -0.392 (inactive). In assay [5], the NADPH fluorescence slope is -6e-05 (inactive). Further, the slope in assay [6] is 0.0037 (inactive).
As to `O=C(c1ccccc1-c1ccccc1)N1CCN(c2ccccn2)CC1`, the cell count in assay [1] came out at 384. Also, the inhibition in assay [1] is 7.8% (inactive); in assay [3], -93.4% (inactive); in assay [7], 43.1% (inactive); in assay [8] it was 26.8% (inactive). Moreover, the inhibition of aggregation in assay [2] was -81.8% (inactive). Also, the nuclei count in assay [2] came to 17.3%; in assay [3], 102%. Besides, the fluorescence slope in assay [4] was -0.5 (inactive). The NADPH fluorescence slope in assay [5] is -3.6e-05 (inactive). Moreover, in assay [6], the slope was 0.00494 (inactive).
In the case of `c1ccc2c(c1)CNC1(CCCCC1)C2`, the cell count in assay [1] was 362. Further, the inhibition is -3.4% (inactive) in assay [1], -2.1% (inactive) in assay [3], 13.3% (inactive) in assay [7] and 14.2% (inactive) in assay [8]. Moreover, the inhibition of aggregation in assay [2] was 13% (inactive). The nuclei count amounted to 114% in assay [2] and 103% in assay [3]. The fluorescence slope in assay [4] is -0.552 (inactive). Also, in assay [5], the NADPH fluorescence slope was 2.5e-05 (inactive). In addition, the slope in assay [6] is 0.00453 (inactive).
As for `O=c1[nH]c(N2CCc3ccccc32)nc2c1CCCC2`, in assay [1], the cell count stood at 309. Besides, the inhibition was 1.1% (inactive) in assay [1], 14.7% (inactive) in assay [3], 6.82% (inactive) in assay [7] and -14.4% (inactive) in assay [8]. In addition, the inhibition of aggregation in assay [2] was 11% (inactive). Moreover, the nuclei count amounted to 68.4% in assay [2] and 82.4% in assay [3]. The fluorescence slope in assay [4] was -0.507 (inactive). Besides, the NADPH fluorescence slope in assay [5] is -4.2e-05 (inactive). The slope in assay [6] is 0.0041 (inactive).
